Reference: PubChem BioAssay AID2216 (Broad Institute, 2009)
The campaign covered roughly 300,000 compounds. About 3,300 (1.1%) were called active. Not shown: some 6% with an inconclusive outcome.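 How the source made its calls: active means more than half of the replicate wells show a fall in the fluorescence ratio signal beyond about 16% (limit read from the data, passing the limit was not always enough); inconclusive means exactly half of the replicate wells pass the set limit; inactive means fewer than half of replicates pass the limit.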 The list comes from a sample in which actives are over-represented; it also holds similar structures and randomly drawn compounds.

The compounds below were run on Ran GTPase (GTP-bound) - importin-beta complex (assay: disruptors of Ran-importin-beta complex formation – biochemical, FRET, CFP-Ran, YFP-importin-beta, homogeneous, primary screen (AID 2216;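 further: 0% = DMSO wells and 100% = Ran loaded with GDP instead of GTP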)). Conditions: cell-free CFP-Ran/YFP-importin-beta FRET ratio; stronger effect = higher value; concentration not given here.

SMILES	inhibition
COc1cc(C(=O)NCC(=O)N2CC=C(c3ccccc3)CC2)cc(OC)c1OC	0.563% (inactive)
CCOC(=O)C1=C(N)N(c2ccc(C)cc2)C2=C(C(=O)CCC2)C1c1cccs1 (stereo unspecified)	1.06% (inactive)
CCN1CCN(C(=O)N(Cc2ccc(Cl)cc2)S(=O)(=O)c2ccc(C)cc2)CC1	9.84% (inactive)
COc1ccccc1C(=O)NCCC(=O)NN1C(=O)NC2(CCCCC2)C1=O	-3.94% (inactive)
N#CC1=C(N)C(C#N)(C#N)[C@H](c2ccsc2)[C@H]2COCC=C12	-27% (inactive)
Cc1nc(-c2ccccc2)sc1C1(C)CC(c2cccnc2)=NO1 (stereo unspecified)	4.13% (inactive)
OCCCNc1nc(-c2ccccc2)c2cc(Cl)ccc2n1	50.7% (active)
O=S(=O)(NC1CCCCC1N1CCC(O)CC1)c1ccc(Cl)cc1 (stereo unspecified)	74.6% (active)
O=C(CSC(=S)N1CCOCC1)c1ccccc1	0.663% (inactive)
O=C1OC(/C=C/c2ccccc2)=NC/1=C/c1ccco1	0.891% (inactive)
Cc1ccc2nnn(Cc3cccc(C(C)(C)C)c3O)c2c1	9.31% (inactive)
CCCCn1c(N)c(N(CCOC)C(=O)c2cccc(S(=O)(=O)N3CCCCC3)c2)c(=O)[nH]c1=O	6.51% (inactive)
O=C(NCc1cccnc1)c1cc(S(=O)(=O)N2CCOCC2)c(Cl)cc1Cl	-0.678% (inactive)
Cc1cc(C(=O)OC(C)C(=O)NC2CCCCC2C)c(C)o1 (stereo unspecified)	-3.61% (inactive)
CCOC(=O)CCCN1CC(O)=C(c2nc3ccccc3s2)C1=N	-2.49% (inactive)
COCCNc1nc2nonc2nc1N1CCCC1c1nccs1 (stereo unspecified)	24.9% (active)
CN1OC(COC(=O)c2ccc(Cl)cc2)CC1c1ccccc1 (stereo unspecified)	2.75% (inactive)
CCOC(=O)NC(=O)/C(C#N)=C\c1ccccc1	5.82% (inactive)
CCOc1ccc(CCNC(=O)COC(=O)C2CCN(c3ccc(C(F)(F)F)cn3)CC2)cc1OCC	0.153% (inactive)
CCOc1ccc(C(=O)CCN2CCOCC2)cc1	4.03% (inactive)
CCOc1ccccc1N(CC(=O)Nc1ccccc1C(=O)OC)S(C)(=O)=O	2.19% (inactive)
CCn1c2ccccc2c2cc(NC(=O)COC(=O)c3ccccc3Br)ccc21	-2.01% (inactive)
N#Cc1c(N)n(CCOC(=O)c2ccc(Cl)cc2)c2nc3ccccc3nc12	39.9% (active)

SMILES	inhibition
CCC1(c2ccccc2)NC(=O)N(CC(=O)c2ccc3c(c2)OCO3)C1=O (stereo unspecified)	1.92% (inactive)
CCCC(=O)N1CCc2[nH]c3ccccc3c2C1	29% (active)
Cc1ccc(OCCNC(=O)CNC(=O)c2ccc(C)c(C)c2)cc1	4.18% (inactive)
COc1ccc(C2C(C#N)=C(N)N(c3ncn[nH]3)C3=C2C(=O)CCC3)cc1 (stereo unspecified)	2.61% (inactive)
CCN(CC(=O)Nc1ccc(S(=O)(=O)N2CCCC2)cc1)CC(=O)Nc1cccc(OC)c1	4.35% (inactive)
O=C(Cc1ccc(Br)cc1)NCCc1ccccc1	5.4% (inactive)
COCc1[nH]nc2c1C(C1C=CCCC1)C(C#N)=C(N)O2 (stereo unspecified)	-7.86% (inactive)
O=C1CCc2cc(S(=O)(=O)Nc3ccc(C(F)(F)F)cc3)cc3c2N1CC3	-3.26% (inactive)
CC(C)CN(C(=O)COC(=O)c1ccc(Cl)c(N)c1)c1c(N)n(Cc2ccccc2)c(=O)[nH]c1=O	3.15% (inactive)
N#C/C(=C/c1ccc(-c2ccccc2[N+](=O)[O-])o1)C(=O)NCCN1CCCCC1	0.797% (inactive)
Cc1cc(C)c2c3c(sc2n1)C(c1ccccc1)C(C#N)=C(N)O3 (stereo unspecified)	14.9% (inactive)
CCN(CC)C(=O)c1sc(NC(=O)c2ccco2)c(C#N)c1C	5.09% (inactive)
CCCCn1c(N)c(N(CC(C)C)C(=O)c2ccc(-n3c(C)ccc3C)cc2)c(=O)[nH]c1=O	2.98% (inactive)
N#Cc1c(C(F)(F)F)cc(-c2ccccc2)nc1SCC(=O)N1CCOCC1	3.19% (inactive)
COc1ccc(N2CCN(C(=O)COC(=O)c3cccc(S(=O)(=O)Nc4ccccc4OC)c3)CC2)cc1	-1.93% (inactive)
CCN(CCCNC(=O)c1ccc2c(c1)NC(=O)CN2C)c1cccc(C)c1	20.7% (active)
CC(OC(=O)CNC(=O)c1ccc(Cl)c([N+](=O)[O-])c1)C(=O)NCc1ccco1 (stereo unspecified)	5.87% (inactive)
CCCCCCc1ccc(O)cc1O	-0.89% (inactive)
CCN(CC(=O)Nc1cccc(S(=O)(=O)N2CCCCC2)c1)Cc1ccccc1	16.2% (active)
COc1ccc(Nc2ncnc3sc(C)cc23)cc1	-4.52% (inactive)
O=C(NCCC1CCCCN1S(=O)(=O)c1ccccc1)C(=O)NCC1CCCO1 (stereo unspecified)	1.16% (inactive)
CCCCn1c(N)c(N(CC(C)C)C(=O)c2cccc(S(=O)(=O)N3CC(C)OC(C)C3)c2)c(=O)[nH]c1=O (stereo unspecified)	-2.71% (inactive)
CS(=O)(=O)N(CC(O)Cn1c2ccccc2c2ccccc21)c1cccc2ccccc12 (stereo unspecified)	2.16% (inactive)

SMILES	inhibition
COC(=O)c1cccc(NS(C)(=O)=O)c1	3.63% (inactive)
N=c1oc2ccccc2cc1C(=O)N/N=C/c1ccccc1	3.47% (inactive)
O=C(COC(=O)CNS(=O)(=O)c1ccc(F)c(F)c1F)NC1CCCC1	-1.07% (inactive)
CCOC(=O)c1cccc(NC(=O)c2ccc(F)cc2F)c1	-2.82% (inactive)
Cc1cc(=O)oc2cc(NC(=O)C(C)Oc3ccccc3)ccc12 (stereo unspecified)	3.05% (inactive)
CCOC(=O)N1CCN(C(=O)c2ccc(S(=O)(=O)Nc3cccc(C(F)(F)F)c3)cc2)CC1	-0.937% (inactive)
COc1cc(SC)ccc1C(=O)Nc1nc(C)cs1	18.1% (active)
CCCCNC(=O)CCNC(=O)c1ccc(C(C)(C)C)cc1	3.77% (inactive)
COc1ccc(-n2cnc3cc(NCc4ccco4)ccc32)cc1	23% (active)
Cc1nc(Nc2ccc(S(=O)(=O)N3CCCC3)cc2)c2nnn(Cc3ccccc3)c2n1	5.61% (inactive)
Cc1cc(/C=C2/SC(=O)N(CC(=O)N3CCCC3)C2=O)c(C)n1C	-0.395% (inactive)
COc1ccc(CN2[C@@H](CC(=O)O)c3cc(F)ccc3S2(=O)=O)cc1	3.99% (inactive)
CCOC(=O)/C(C#N)=C/c1ccc(N2CCN(Cc3ccccc3)CC2)cc1	72.8% (active)
Cc1ccc(-c2nc3ccccc3[nH]c2=O)cc1	3.42% (inactive)
CCC1Nc2ncnc(N3CCN(c4ccccc4)CC3)c2N(Cc2ccc(Cl)cc2)C1=O (stereo unspecified)	3.14% (inactive)
CC(=O)N[C@H]1[C@H]([C@H](O)[C@H](O)CO)OC(C(=O)O)=C[C@@H]1O	1.4% (inactive)
Cc1ccc(NC(=S)NCCN2CCOCC2)cc1	18% (active)
CC1CN(c2cc(=O)n(Cc3ccc(F)cc3)c(=O)[nH]2)CC(C)O1 (stereo unspecified)	8.41% (inactive)
C/C(=N\NC(=O)CC(C)C)c1c(C(F)(F)F)[nH]n(-c2nc3ccccc3s2)c1=O	4.64% (inactive)
CCN(CCO)C(=S)Nc1cc(C(=O)OC)ccc1C(=O)OC	16.3% (active)
CC(=O)c1cc(C#N)c(N2CCCCC2)nc1C	2.36% (inactive)
O=C(COC(=O)/C=C/c1ccc(OC(F)F)cc1)NC1CCCCC1	-7.27% (inactive)
CCN1CC=C2C(C#N)=C(N)C(C#N)(C#N)[C@H](c3ccoc3)[C@H]2C1	47.8% (active)

SMILES	inhibition
CCCCCCc1cc2cc(-c3nnc(-c4ccccc4)o3)c(=O)oc2cc1O	161% (active)
COc1cc(/C=C(\C#N)c2nc3ccccc3[nH]2)ccc1O	-13.2% (inactive)
CC(=O)Oc1ccc2c(C)c(CC(C)O)c(=O)oc2c1 (stereo unspecified)	10% (inactive)
COc1ccc(CCn2c(=N)c(C(=O)NCC3CCCO3)cc3c(=O)n4cccc(C)c4nc32)cc1OC (stereo unspecified)	0.0539% (inactive)
COC(=O)C1=CN(C)C=C(C(=O)OC)C1c1ccc(Cl)cc1Cl	2.63% (inactive)
CCn1c(=N)c(S(=O)(=O)c2ccc(F)cc2)cc2c(=O)n3ccccc3nc21	152% (active)
COc1ccc2c(c1)CCNC2Cc1ccc(OC)c(O)c1 (stereo unspecified)	96.2% (active)
N#Cc1c(N)sc2c1CCN(C(=O)OCc1ccccc1)C2	8.85% (inactive)
COC(=O)[C@]1(C)N[C@H](c2ccc(-c3ccc(Cl)c(Cl)c3)cc2)[C@@H]2C(=O)N(C)C(=O)[C@@H]21	1.99% (inactive)
CCCn1nc(NS(=O)(=O)c2ccc(F)cc2)c2cc3ccccc3nc21	4.53% (inactive)
CS(=O)(=O)c1ccc(Cl)c(NC(=O)COC(=O)c2ncc(Cl)c(Cl)c2Cl)c1	-0.161% (inactive)
CCOC(=O)c1c(NC(=S)Nc2ccccc2C)sc2c1CCC2	-2.16% (inactive)
CC(=O)Nc1cc2ccc(OC(C)=O)cc2oc1=O	33.6% (active)
O=C(Nc1ccccc1-c1nc2ccccc2[nH]c1=O)c1cccs1	-0.663% (inactive)
CCc1cccc(C)c1NC(=O)COC(=O)CNC(=O)c1cccs1	0.115% (inactive)
CCN1C(=O)[C@H]2[C@@H](c3ccc(-c4ccc(F)cc4)cc3)N[C@@](Cc3ccccc3)(C(=O)OC)[C@H]2C1=O	-2.12% (inactive)
CCOC(=O)c1cccc(NC(=O)CN2C(=O)C3CC=CCC3C2=O)c1 (stereo unspecified)	3.31% (inactive)
O=C1C=C(c2ccccc2)CCC1	3.08% (inactive)
COc1ccccc1C(=O)NC(CCSC)C(=O)N1CCN(C/C=C/c2ccccc2)CC1 (stereo unspecified)	0.266% (inactive)
CC(Sc1nc(-c2ccccc2)cc(C(F)(F)F)n1)C(=O)Nc1ccc2c(c1)OCO2 (stereo unspecified)	-1.24% (inactive)
CCOc1ccc(C(=O)NCCCN2CCCC2=O)cc1	3% (inactive)
Cc1cccc(NC(=O)N2CCCCCC2)c1C	2.28% (inactive)
